Hit rate of the full screen: of about 5,500 compounds, about 2,000 (36%) were called active. Roughly 18% stayed inconclusive and do not appear here. No stated cut-off is given here; in the data, active means normalized growth mostly below about 0.91 (no sharp cut-off); inconclusive means no clear call, values can overlap the other calls; inactive means mostly above about 0.92. The list shows a part of the results.
Experiment: chemical genetic growth profiling, strain panel (AID 1159580);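 further: tested at 20 µM; growth read once vehicle control cultures reached saturation at 30 °C; 1 = growth at the plate median or of vehicle wells; lower values mean less growth of the strain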
Conditions: S. cerevisiae deletion strains, growth OD

Measured: normalized growth

CC(=O)c1ccc2c(c1)N(CCCN(C)C)c1ccccc1S2
inactive: locus YAL021C, strain ccr4, hits give low values 0.962 | locus YAL026C, strain drs2, hits give low values 0.981 | locus YAL030W, strain snc1, hits give low values 1 | locus YBL061C, strain skt5, hits give low values 0.992 | locus YBR009C, strain hhf1, hits give low values 1 | locus YBR023C, strain chs3, hits give low values 1.01 | locus YBR171W, strain sec66, hits give low values 0.988 | locus YBR231C, strain swc5, hits give low values 0.994 | locus YBR279W, strain paf1, hits give low values 0.988 | locus YCL011C, strain gbp2, hits give low values 0.976 | locus YCL016C, strain dcc1, hits give low values 0.995 | locus YCL061C, strain MRC1, hits give low values 0.983 | locus YCL069W, strain vba3, hits give low values 0.988 | locus YCR088W, strain abp1, hits give low values 0.978 | locus YDL005C, strain med2, hits give low values 0.989 | locus YDL040C, strain nat1, hits give low values 0.99 | locus YDR001C, strain nth1, hits give low values 0.983 | locus YDR069C, strain doa4, hits give low values 0.99 | locus YDR137W, strain rgp1, hits give low values 1.09 | locus YDR159W, strain sac3, hits give low values 1.01 | locus YDR195W, strain ref2 1 | locus YDR297W, strain sur2, hits give low values 0.984 | locus YDR334W, strain swr1, hits give low values 0.959 | locus YDR335W, strain msn5, hits give low values 0.968 | locus YDR392W, strain spt3, hits give low values 0.994 | locus YEL003W, strain gim4, hits give low values 0.986 | locus YEL037C, strain rad23, hits give low values 0.939 | locus YEL061C, strain CIN8 (second series), hits give low values 0.984 | locus YER015W, strain faa2, hits give low values 0.98 | locus YER016W, strain bim1, hits give low values 0.989 | locus YER111C, strain swi4, hits give low values 0.994 | locus YER155C, strain BEM2 (second series), hits give low values 0.995 | locus YFR010W, strain ubp6, hits give low values 0.974 | locus YGL167C, strain pmr1, hits give low values 0.987 | locus YGL173C, strain kem1, hits give low values 0.973 | locus YGL227W, strain vid30, hits give low values 0.991 | locus YGL240W, strain doc1, hits give low values 1 | locus YGL253W, strain hxk2, hits give low values 0.993 | locus YHR013C, strain ard1, hits give low values 0.947 | locus YHR027C, strain rpn1, hits give low values 0.986 | locus YHR030C, strain SLT2, hits give low values 0.966 | locus YHR079C, strain IRE1, hits give low values 0.963 | locus YHR142W, strain chs7, hits give low values 0.943 | locus YJL092W, strain hpr5, hits give low values 0.934 | locus YJL095W, strain BCK1 (second series), hits give low values 1 | locus YJL095W, strain BCK1, hits give low values 1 | locus YJL115W, strain asf1, hits give low values 0.974 | locus YJL129C, strain trk1, hits give low values 0.981 | locus YJL154C, strain vps35, hits give low values 0.987 | locus YJL164C, strain tpk1, hits give low values 0.99 | locus YJL166W, strain qcr8, hits give low values 0.997 | locus YJL187C, strain SWE1, hits give low values 0.998 | locus YJR066W, strain TOR1, hits give low values 0.923 | locus YKL160W, strain elf1, hits give low values 0.976 | locus YKR026C, strain gcn3, hits give low values 0.979 | locus YKR091W, strain srl3, hits give low values 0.992 | locus YLL001W, strain dnm1, hits give low values 0.973 | locus YLL026W, hits give low values 0.996 | locus YLL041C, strain sdh2, hits give low values 0.98 | locus YLR027C, strain aat2, hits give low values 0.995 | locus YLR113W, strain HOG1, hits give low values 0.995 | locus YLR221C, strain rsa3, hits give low values 0.979 | locus YLR258W, strain gsy2, hits give low values 0.995 | locus YLR262C, strain YPT6 (second series), hits give low values 1.06 | locus YLR320W, strain mms22, hits give low values 1.01 | locus YLR342W, strain FKS1, hits give low values 0.99 | locus YLR357W, strain rsc2, hits give low values 1.01 | locus YLR370C, strain arc18, hits give low values 0.984 | locus YLR384C, strain iki3, hits give low values 0.987 | locus YML120C, strain ndi1, hits give low values 0.969 | locus YMR058W, strain fet3, hits give low values 0.967 | locus YMR125W, strain sto1, hits give low values 1.02 | locus YMR129W, hits give low values 0.991 | locus YMR205C, strain PFK2, hits give low values 1.02 | locus YMR231W, strain pep5, hits give low values 0.996 | locus YNL071W, strain lat1, hits give low values 0.995 | locus YNL183C, strain NPR1, hits give low values 0.947 | locus YNL209W, strain ssb2, hits give low values 0.99 | locus YNL248C, strain rpa49, hits give low values 0.956 | locus YNL322C, strain KRE1 (second series), hits give low values 0.987 | locus YNR049C, strain mso1, hits give low values 0.989 | locus YOR001W, strain rrp6, hits give low values 0.975 | locus YOR070C, strain gyp1, hits give low values 0.992 | locus YOR080W, strain dia2, hits give low values 0.983 | locus YOR083W, strain WHI5, hits give low values 0.971 | locus YOR106W, strain vam3, hits give low values 0.972 | locus YOR231W, strain MKK1, hits give low values 0.972 | locus YOR265W, strain rbl2, hits give low values 0.995 | locus YOR270C, strain vph1, hits give low values 0.958 | locus YOR290C, strain snf2, hits give low values 1.02 | locus YPL051W, strain arl3, hits give low values 0.994 | locus YPL078C, strain atp4, hits give low values 1 | locus YPL106C, strain sse1, hits give low values 0.973 | locus YPL240C, strain hsp82, hits give low values 0.997 | locus YPL256C, strain CLN2, hits give low values 0.954
